B1: GCATCCTG (ssRNA)
RNA 1: GAGUUCUACAGUCCGACGAUCCCAACGCAUCCUGCACCUGGAAUUCUCGGGUGCCAA
RNA 2: UGGAGUGUGACAAUGGUGUUUG
DNA 1: GATCGTCGGACTGTAGAACTC
DNA 2: TTGGCACCCGAGAATTCCA
modifications: constant regions annealed to DNA blockers; guide miR-122 5' phosphate
B2: GTATCTCG (ssRNA)
RNA 1: B1 RNA 1 with C28U, C32U, U33C
RNA 2: UGGAGUGUGACAAUGGUGUUUG
DNA 1: GATCGTCGGACTGTAGAACTC
DNA 2: TTGGCACCCGAGAATTCCA
modifications: constant regions annealed to DNA blockers; guide miR-122 5' phosphate
B3: GTACCTTA (ssRNA)
RNA 1: B1 RNA 1 with C28U, U30C, C32U, G34A
RNA 2: UGGAGUGUGACAAUGGUGUUUG
DNA 1: GATCGTCGGACTGTAGAACTC
DNA 2: TTGGCACCCGAGAATTCCA
modifications: constant regions annealed to DNA blockers; guide miR-122 5' phosphate
B4: ATGCTCTG (ssRNA)
RNA 1: B1 RNA 1 with G27A, C28U, A29G, U30C, C31U
RNA 2: UGGAGUGUGACAAUGGUGUUUG
DNA 1: GATCGTCGGACTGTAGAACTC
DNA 2: TTGGCACCCGAGAATTCCA
modifications: constant regions annealed to DNA blockers; guide miR-122 5' phosphate
B5: ATATTTCG (ssRNA)
RNA 1: B1 RNA 1 with G27A, C28U, C31U, C32U, U33C
RNA 2: UGGAGUGUGACAAUGGUGUUUG
DNA 1: GATCGTCGGACTGTAGAACTC
DNA 2: TTGGCACCCGAGAATTCCA
modifications: constant regions annealed to DNA blockers; guide miR-122 5' phosphate
B6: ACGTTTCG (ssRNA)
RNA 1: B1 RNA 1 with G27A, A29G, C31U, C32U, U33C
RNA 2: UGGAGUGUGACAAUGGUGUUUG
DNA 1: GATCGTCGGACTGTAGAACTC
DNA 2: TTGGCACCCGAGAATTCCA
modifications: constant regions annealed to DNA blockers; guide miR-122 5' phosphate
B7: ACGTCCCG (ssRNA)
RNA 1: B1 RNA 1 with G27A, A29G, U33C
RNA 2: UGGAGUGUGACAAUGGUGUUUG
DNA 1: GATCGTCGGACTGTAGAACTC
DNA 2: TTGGCACCCGAGAATTCCA
modifications: constant regions annealed to DNA blockers; guide miR-122 5' phosphate
B8: GTGTTTCG (ssRNA)
RNA 1: B1 RNA 1 with C28U, A29G, C31U, C32U, U33C
RNA 2: UGGAGUGUGACAAUGGUGUUUG
DNA 1: GATCGTCGGACTGTAGAACTC
DNA 2: TTGGCACCCGAGAATTCCA
modifications: constant regions annealed to DNA blockers; guide miR-122 5' phosphate
B9: GTATTTCG (ssRNA)
RNA 1: B1 RNA 1 with C28U, C31U, C32U, U33C
RNA 2: UGGAGUGUGACAAUGGUGUUUG
DNA 1: GATCGTCGGACTGTAGAACTC
DNA 2: TTGGCACCCGAGAATTCCA
modifications: constant regions annealed to DNA blockers; guide miR-122 5' phosphate
B10: ATGTTCTG (ssRNA)
RNA 1: B1 RNA 1 with G27A, C28U, A29G, C31U
RNA 2: UGGAGUGUGACAAUGGUGUUUG
DNA 1: GATCGTCGGACTGTAGAACTC
DNA 2: TTGGCACCCGAGAATTCCA
modifications: constant regions annealed to DNA blockers; guide miR-122 5' phosphate
B11: GCATTCTG (ssRNA)
RNA 1: B1 RNA 1 with C31U
RNA 2: UGGAGUGUGACAAUGGUGUUUG
DNA 1: GATCGTCGGACTGTAGAACTC
DNA 2: TTGGCACCCGAGAATTCCA
modifications: constant regions annealed to DNA blockers; guide miR-122 5' phosphate
B12: ATGCCTCG (ssRNA)
RNA 1: B1 RNA 1 with G27A, C28U, A29G, U30C, C32U, U33C
RNA 2: UGGAGUGUGACAAUGGUGUUUG
DNA 1: GATCGTCGGACTGTAGAACTC
DNA 2: TTGGCACCCGAGAATTCCA
modifications: constant regions annealed to DNA blockers; guide miR-122 5' phosphate
B13: ACGCCCTG (ssRNA)
RNA 1: B1 RNA 1 with G27A, A29G, U30C
RNA 2: UGGAGUGUGACAAUGGUGUUUG
DNA 1: GATCGTCGGACTGTAGAACTC
DNA 2: TTGGCACCCGAGAATTCCA
modifications: constant regions annealed to DNA blockers; guide miR-122 5' phosphate
B14: GTGTTCTA (ssRNA)
RNA 1: B1 RNA 1 with C28U, A29G, C31U, G34A
RNA 2: UGGAGUGUGACAAUGGUGUUUG
DNA 1: GATCGTCGGACTGTAGAACTC
DNA 2: TTGGCACCCGAGAATTCCA
modifications: constant regions annealed to DNA blockers; guide miR-122 5' phosphate
B15: ATACCCCG (ssRNA)
RNA 1: B1 RNA 1 with G27A, C28U, U30C, U33C
RNA 2: UGGAGUGUGACAAUGGUGUUUG
DNA 1: GATCGTCGGACTGTAGAACTC
DNA 2: TTGGCACCCGAGAATTCCA
modifications: constant regions annealed to DNA blockers; guide miR-122 5' phosphate
B16: GTACCCTG (ssRNA)
RNA 1: B1 RNA 1 with C28U, U30C
RNA 2: UGGAGUGUGACAAUGGUGUUUG
DNA 1: GATCGTCGGACTGTAGAACTC
DNA 2: TTGGCACCCGAGAATTCCA
modifications: constant regions annealed to DNA blockers; guide miR-122 5' phosphate
B17: GTATCTTA (ssRNA)
RNA 1: B1 RNA 1 with C28U, C32U, G34A
RNA 2: UGGAGUGUGACAAUGGUGUUUG
DNA 1: GATCGTCGGACTGTAGAACTC
DNA 2: TTGGCACCCGAGAATTCCA
modifications: constant regions annealed to DNA blockers; guide miR-122 5' phosphate
B18: ATACCTTG (ssRNA)
RNA 1: B1 RNA 1 with G27A, C28U, U30C, C32U
RNA 2: UGGAGUGUGACAAUGGUGUUUG
DNA 1: GATCGTCGGACTGTAGAACTC
DNA 2: TTGGCACCCGAGAATTCCA
modifications: constant regions annealed to DNA blockers; guide miR-122 5' phosphate
B19: ACGCTTTG (ssRNA)
RNA 1: B1 RNA 1 with G27A, A29G, U30C, C31U, C32U
RNA 2: UGGAGUGUGACAAUGGUGUUUG
DNA 1: GATCGTCGGACTGTAGAACTC
DNA 2: TTGGCACCCGAGAATTCCA
modifications: constant regions annealed to DNA blockers; guide miR-122 5' phosphate
B20: GTATTTTG (ssRNA)
RNA 1: B1 RNA 1 with C28U, C31U, C32U
RNA 2: UGGAGUGUGACAAUGGUGUUUG
DNA 1: GATCGTCGGACTGTAGAACTC
DNA 2: TTGGCACCCGAGAATTCCA
modifications: constant regions annealed to DNA blockers; guide miR-122 5' phosphate
B21: GCACTTTG (ssRNA)
RNA 1: B1 RNA 1 with U30C, C31U, C32U
RNA 2: UGGAGUGUGACAAUGGUGUUUG
DNA 1: GATCGTCGGACTGTAGAACTC
DNA 2: TTGGCACCCGAGAATTCCA
modifications: constant regions annealed to DNA blockers; guide miR-122 5' phosphate
B22: ATACCTTA (ssRNA)
RNA 1: B1 RNA 1 with G27A, C28U, U30C, C32U, G34A
RNA 2: UGGAGUGUGACAAUGGUGUUUG
DNA 1: GATCGTCGGACTGTAGAACTC
DNA 2: TTGGCACCCGAGAATTCCA
modifications: constant regions annealed to DNA blockers; guide miR-122 5' phosphate
B23: GTGTCCCG (ssRNA)
RNA 1: B1 RNA 1 with C28U, A29G, U33C
RNA 2: UGGAGUGUGACAAUGGUGUUUG
DNA 1: GATCGTCGGACTGTAGAACTC
DNA 2: TTGGCACCCGAGAATTCCA
modifications: constant regions annealed to DNA blockers; guide miR-122 5' phosphate

Residue numbers refer to the chain shown, from its start.

AGO2 T357M, sequence (Q9UKV8 whole entry T357M/S387D/S824A/S828D/S831D/S834A): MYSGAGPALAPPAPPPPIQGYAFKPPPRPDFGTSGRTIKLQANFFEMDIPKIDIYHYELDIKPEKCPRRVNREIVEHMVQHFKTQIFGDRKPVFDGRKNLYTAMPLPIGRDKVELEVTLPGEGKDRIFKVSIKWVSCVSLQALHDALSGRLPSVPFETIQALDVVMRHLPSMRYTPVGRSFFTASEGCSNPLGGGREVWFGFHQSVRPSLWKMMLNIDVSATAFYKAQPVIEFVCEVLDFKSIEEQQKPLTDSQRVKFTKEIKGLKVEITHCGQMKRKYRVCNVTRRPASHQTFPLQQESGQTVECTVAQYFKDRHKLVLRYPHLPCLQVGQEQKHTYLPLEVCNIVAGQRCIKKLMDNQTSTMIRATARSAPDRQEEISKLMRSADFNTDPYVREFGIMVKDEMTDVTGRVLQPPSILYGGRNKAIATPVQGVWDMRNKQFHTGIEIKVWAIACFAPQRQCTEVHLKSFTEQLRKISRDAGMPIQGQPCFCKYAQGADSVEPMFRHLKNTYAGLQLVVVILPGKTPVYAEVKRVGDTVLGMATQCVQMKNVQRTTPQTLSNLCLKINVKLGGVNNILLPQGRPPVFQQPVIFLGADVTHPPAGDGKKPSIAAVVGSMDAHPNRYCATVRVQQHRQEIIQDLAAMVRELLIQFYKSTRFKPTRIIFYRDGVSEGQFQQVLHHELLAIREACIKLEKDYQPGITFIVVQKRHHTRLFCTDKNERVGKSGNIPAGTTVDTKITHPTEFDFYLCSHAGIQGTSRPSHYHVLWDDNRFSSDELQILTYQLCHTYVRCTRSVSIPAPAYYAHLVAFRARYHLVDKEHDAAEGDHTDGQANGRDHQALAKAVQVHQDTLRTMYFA
AGO2 A367P, sequence (Q9UKV8 whole entry A367P/S387D/S824A/S828D/S831D/S834A): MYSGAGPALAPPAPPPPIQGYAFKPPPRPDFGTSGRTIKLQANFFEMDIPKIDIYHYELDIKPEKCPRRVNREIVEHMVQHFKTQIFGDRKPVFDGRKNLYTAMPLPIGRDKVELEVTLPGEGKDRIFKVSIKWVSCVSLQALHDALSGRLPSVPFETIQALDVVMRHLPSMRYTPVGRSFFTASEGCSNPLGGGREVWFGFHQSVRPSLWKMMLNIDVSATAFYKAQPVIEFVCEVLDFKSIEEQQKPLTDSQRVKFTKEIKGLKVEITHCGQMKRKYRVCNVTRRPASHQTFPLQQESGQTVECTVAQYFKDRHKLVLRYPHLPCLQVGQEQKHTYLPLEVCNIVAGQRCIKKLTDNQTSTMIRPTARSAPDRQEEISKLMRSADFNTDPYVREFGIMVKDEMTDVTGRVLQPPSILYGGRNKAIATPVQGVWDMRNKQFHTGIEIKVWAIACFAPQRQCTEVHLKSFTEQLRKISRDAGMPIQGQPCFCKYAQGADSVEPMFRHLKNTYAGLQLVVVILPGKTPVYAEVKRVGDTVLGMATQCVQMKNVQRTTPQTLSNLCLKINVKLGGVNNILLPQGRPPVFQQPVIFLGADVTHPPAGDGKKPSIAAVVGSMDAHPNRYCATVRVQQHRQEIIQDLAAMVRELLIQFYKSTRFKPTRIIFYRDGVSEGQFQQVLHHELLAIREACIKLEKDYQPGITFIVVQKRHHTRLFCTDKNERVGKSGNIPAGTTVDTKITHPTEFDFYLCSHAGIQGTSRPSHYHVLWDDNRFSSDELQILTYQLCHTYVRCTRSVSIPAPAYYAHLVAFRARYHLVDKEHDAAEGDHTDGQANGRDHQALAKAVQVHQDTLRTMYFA
AGO2 L192P, sequence (Q9UKV8 whole entry L192P/S387D/S824A/S828D/S831D/S834A): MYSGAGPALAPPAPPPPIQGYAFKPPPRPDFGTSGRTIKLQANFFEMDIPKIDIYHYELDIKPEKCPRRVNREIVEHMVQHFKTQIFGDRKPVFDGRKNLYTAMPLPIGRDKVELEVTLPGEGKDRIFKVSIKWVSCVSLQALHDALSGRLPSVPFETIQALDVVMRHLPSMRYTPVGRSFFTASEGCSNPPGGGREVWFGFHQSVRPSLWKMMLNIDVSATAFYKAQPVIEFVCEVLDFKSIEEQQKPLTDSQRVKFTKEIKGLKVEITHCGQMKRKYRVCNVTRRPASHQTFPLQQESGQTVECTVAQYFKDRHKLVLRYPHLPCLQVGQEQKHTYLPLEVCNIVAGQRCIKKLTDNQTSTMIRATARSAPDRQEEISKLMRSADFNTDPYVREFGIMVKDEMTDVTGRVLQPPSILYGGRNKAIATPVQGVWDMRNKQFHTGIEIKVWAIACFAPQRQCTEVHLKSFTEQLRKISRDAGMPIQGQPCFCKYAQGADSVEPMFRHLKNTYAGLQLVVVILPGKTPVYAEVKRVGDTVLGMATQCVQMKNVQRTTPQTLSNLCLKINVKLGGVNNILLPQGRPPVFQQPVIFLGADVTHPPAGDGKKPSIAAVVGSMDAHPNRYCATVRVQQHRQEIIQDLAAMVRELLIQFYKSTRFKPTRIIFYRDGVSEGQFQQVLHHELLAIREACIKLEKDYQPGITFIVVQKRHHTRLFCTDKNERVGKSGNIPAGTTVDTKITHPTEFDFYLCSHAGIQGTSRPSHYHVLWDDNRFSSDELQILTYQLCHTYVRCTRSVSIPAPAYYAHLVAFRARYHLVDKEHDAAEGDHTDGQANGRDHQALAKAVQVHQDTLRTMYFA

The first assay has as its target AGO2 L192P (Homo sapiens, UniProt Q9UKV8 1-859, L192P;S387D;S824A;S828D;S831D;S834A). The experiment in a line: RNA Bind-n-Seq (nitrocellulose filter binding and sequencing); miR-122 guide loaded in AGO2; 60 min incubation; 30 mM Tris pH 8.0, 100 mM potassium acetate, 2 mM magnesium acetate, 0.5 mM TCEP, 0.005% NP-40, 0.01 mg/ml yeast tRNA; 3 nM AGO2-miR-122, 100 nM RNA library; 60; high values mean tight binding. The settings on record: protein: recombinant; tags: His6 (N-terminal, pFastBac HTA). The essentials:
(§1)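 Fold enrichment is each target's read fraction divided by its read fraction in the input library. Sf9 insect cells expressed His-tagged AGO2 from baculovirus; the protein was loaded with a synthetic guide RNA and purified by Ni-NTA and a biotinylated capture oligo. The bound RNA was extracted, reverse-transcribed, barcode-amplified and sequenced on Illumina.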
Regarding B1, the binding signal was 0.336 fold enrichment over input.
As for B2, the binding signal was 0.333 fold enrichment over input.
As for B3, the binding signal is 0.445 fold enrichment over input.
On the same count and under the same terms, in the case of B4 it was 0.376 fold enrichment over input.
On the same count and under the same terms, in the case of B5 it was 0.414 fold enrichment over input.
In the case of B6, the binding signal is 0.338 fold enrichment over input.
On to B7, for which the binding signal is 0.332 fold enrichment over input.
As for B8, the binding signal is 0.36 fold enrichment over input.
Take B9: the binding signal is 0.381 fold enrichment over input.
In the case of B10, the binding signal was 0.362 fold enrichment over input.
Turning to B11, the binding signal is 0.359 fold enrichment over input.
Regarding B12, the binding signal is 0.34 fold enrichment over input.
As to B13, the binding signal was 0.4 fold enrichment over input.
For the molecule B14, the binding signal is 0.435 fold enrichment over input.
Consider B15, for which the binding signal is 0.382 fold enrichment over input.
As for B16, the binding signal is 0.344 fold enrichment over input.
Regarding B17, the binding signal is 0.457 fold enrichment over input.
As to B18, the binding signal is 0.418 fold enrichment over input.
Take B19: the binding signal is 0.36 fold enrichment over input.
For B20, the binding signal was 0.384 fold enrichment over input.
In the case of B21, the binding signal was 0.325 fold enrichment over input.
Consider B22, for which the binding signal is 0.475 fold enrichment over input.
Regarding B23, the binding signal was 0.344 fold enrichment over input.

The target of the next assay is AGO2 A367P (Homo sapiens, UniProt Q9UKV8 1-859, A367P;S387D;S824A;S828D;S831D;S834A). The assay is described as above. Conditions: protein: recombinant; tags: His6 (N-terminal, pFastBac HTA). In a few lines:
as §1
With B1, the binding signal was 0.13 fold enrichment over input.
Consider B2, for which the binding signal was 0.128 fold enrichment over input.
As for B3, the binding signal is 0.167 fold enrichment over input.
Turning to B4, the binding signal is 0.14 fold enrichment over input.
For the molecule B5, the binding signal was 0.135 fold enrichment over input.
With B6, the binding signal was 0.13 fold enrichment over input.
Still for that read-out and setting: the same measure for B7: 0.141 fold enrichment over input.
On to B8, for which the binding signal was 0.133 fold enrichment over input.
Take B9: the binding signal is 0.127 fold enrichment over input.
With B10, the binding signal was 0.132 fold enrichment over input.
As for B11, the binding signal was 0.137 fold enrichment over input.
Take B12: the binding signal was 0.134 fold enrichment over input.
As for B13, the binding signal is 0.147 fold enrichment over input.
Regarding B14, the binding signal is 0.156 fold enrichment over input.
On to B15, for which the binding signal is 0.14 fold enrichment over input.
As to B16, the binding signal is 0.129 fold enrichment over input.
Take B17: the binding signal is 0.174 fold enrichment over input.
On the same count and under the same terms, in the case of B18 it was 0.125 fold enrichment over input; in that of B19, 0.134 fold enrichment over input.
In the case of B20, the binding signal was 0.131 fold enrichment over input.
For B21, the binding signal was 0.126 fold enrichment over input.
Take B22: the binding signal is 0.166 fold enrichment over input.
B23: the binding signal is 0.126 fold enrichment over input.

Another assay concerns the target AGO2 T357M (Homo sapiens, UniProt Q9UKV8 1-859, T357M;S387D;S824A;S828D;S831D;S834A). The assay is described as above. Conditions: protein: recombinant; tags: His6 (N-terminal, pFastBac HTA). In a few lines:
as §1
Consider B1, for which the binding signal is 0.437 fold enrichment over input.
Turning to B2, the binding signal is 0.424 fold enrichment over input.
The same measure, in the same setting: in the case of B3 it was 0.599 fold enrichment over input; in that of B4, 0.486 fold enrichment over input.
Same read-out and setting: the same measure for B5: 0.6 fold enrichment over input.
On the same count and under the same terms, the same measure for B6: 0.445 fold enrichment over input; for B7: 0.443 fold enrichment over input; for B8: 0.483 fold enrichment over input.
As to B9, the binding signal was 0.515 fold enrichment over input.
The same measure, in the same setting: in the case of B10 it was 0.487 fold enrichment over input.
As to B11, the binding signal was 0.44 fold enrichment over input.
On to B12, for which the binding signal is 0.474 fold enrichment over input.
As to B13, the binding signal was 0.519 fold enrichment over input.
For the molecule B14, the binding signal was 0.531 fold enrichment over input.
Take B15: the binding signal was 0.471 fold enrichment over input.
On to B16, for which the binding signal was 0.483 fold enrichment over input.
In the case of B17, the binding signal is 0.596 fold enrichment over input.
In the case of B18, the binding signal is 0.573 fold enrichment over input.
In the case of B19, the binding signal is 0.52 fold enrichment over input.
On the same count and under the same terms, in the case of B20 it was 0.514 fold enrichment over input; in that of B21, 0.452 fold enrichment over input; in that of B22, 0.561 fold enrichment over input.
Same read-out and setting: the same measure for B23: 0.447 fold enrichment over input.

The record behind these values is PMC12529666, “Dysregulation of AGO2-miRNA dynamics underlies the AGO2-associated Lessel–Kreienkamp syndrome”.
